Several values for one entry are separate records, joined by “and”; a condition that tells them apart may be missing. Identical values can stand only once. Records with an inconclusive call do not appear. Where a structure was tested more than once in an assay, its records may differ in their call. Activity calls are given as the source filed them. Unless noted, the call rests on the fitted dose curve; in most records, active means well fitted curve in the direction sought with a large enough effect in the repeat runs; inconclusive means weak or mixed curves; inactive means no such curve, though single readings can be large; an effect the other way counts as inactive or inconclusive.
What was measured:
[1] = qHTS assay to identify small molecule antagonists of the glucocorticoid receptor (GR) signaling pathway - cell viability counter screen (AID 720693); details: GR-bla HeLa viability, CellTiter-Glo luminescence, 18 h, with 5 nM dexamethasone present; series mostly up to 58.5 µM; further: nearly all actives have a fitted effect of over 55% in size
[2] = qHTS assay for identifying genotoxic compounds that show differential cytotoxicity against isogenic chicken DT40 cell lines with known DNA damage response pathways - wild type cell line (AID 743012); details: DT40 wild type chicken cells viability, CellTiter-Glo, 40 h; series mostly up to 68.4 µM; further: nearly all actives have a fitted effect of over 60% in size; further: potency means the concentration at half of the fitted maximal effect
Procedure, shortened: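 Viability of DNA repair-proficient chicken DT40 cells was assessed by CellTiter-Glo luminescence following 40 h compound exposure at 37 C/5% CO2.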

[3] = qHTS assay for identifying genotoxic compounds that show differential cytotoxicity against isogenic chicken DT40 cell lines with known DNA damage response pathways - Rev3 mutant cell line (AID 743014); details: chicken DT40 Rev3-/- viability, CellTiter-Glo, 40 h; series mostly up to 68.4 µM; further: nearly all actives have a fitted effect of over 55% in size; further: potency means the concentration at half of the fitted maximal effect
[4] = qHTS assay for identifying genotoxic compounds that show differential cytotoxicity against isogenic chicken DT40 cell lines with known DNA damage response pathways - Rad54/Ku70 mutant cell line (AID 743015); details: DT40 Rad54/Ku70 mutant viability, CellTiter-Glo, 40 h; series mostly up to 66.8 µM; further: nearly all actives have a fitted effect of over 60% in size; further: potency means the concentration at half of the fitted maximal effect
[5] = qHTS assay to identify small molecule antagonists of the androgen receptor (AR) signaling pathway - cell viability counter screen (AID 743033; further: nearly all actives have a fitted effect of over 45% in size; further: potency means the concentration at half of the fitted maximal effect); details: AR-bla HEK293 viability, CellTiter-Glo luminescence, 16 h; series mostly up to 58.5 µM
[6] = target: Androgen receptor (Homo sapiens) (UniProt P10275); assay: qHTS assay to identify small molecule agonists of the androgen receptor (AR) signaling pathway using the MDA cell line (AID 743040; further: nearly all actives have a fitted effect of over 20% in size); details: MDA-kb2 AR-luc cells, MMTV luciferase, 16 h, stronger effect = higher value; series mostly up to 70.3 µM
Procedure, shortened: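 Testing was done with the MDA-kb2 AR-luc line, a human breast carcinoma stably transfected with MMTV-luciferase containing AR and GR response elements. Cells were exposed 16 h at 37C before ONE-Glo luminescence detection.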

[7] = qHTS assay to identify small molecule antagonists of the androgen receptor (AR) signaling pathway using the MDA cell line - cell viability counter screen (AID 743041; further: nearly all actives have a fitted effect of over 45% in size; further: potency means the concentration at half of the fitted maximal effect); details: MDA-kb2 viability, CellTiter-Fluor, 16 h, cells co-treated with R1881 androgen agonist; series mostly up to 70.3 µM
Procedure, shortened: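 Compound exposure lasted 16 h at 37C in MDA-kb2 AR-luc cells stimulated with R1881. Protease-based CellTiter-Fluor reagent was applied for the final 30 min and fluorescence measured.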

[8] = target: Androgen receptor (Homo sapiens) (UniProt P10275); assay: qHTS assay to identify small molecule antagonists of the androgen receptor (AR) signaling pathway using the MDA cell line (AID 743042; further: nearly all actives have a fitted effect of over 55% in size; further: potency means the concentration at half of the fitted maximal effect); details: MDA-kb2 AR-luc, MMTV luciferase, R1881 antagonist, 16 h; series mostly up to 70.3 µM
Procedure, shortened: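 MDA-kb2 breast carcinoma cells carrying MMTV-luciferase (AR/GR responsive) were co-treated with compounds and the agonist R1881 for 16 h at 37C. Inhibition read as ONE-Glo luminescence; CellTiter-Fluor fluorescence measured in parallel for cytotoxicity.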

[9] = qHTS assay to identify small molecule antagonists of the thyroid receptor (TR) signaling pathway - cell viability counter screen (AID 743064); details: GH3.TRE-Luc viability, CellTiter-Fluor, 24 h; series mostly up to 70.3 µM; further: nearly all actives have a fitted effect of over 50% in size; further: potency means the concentration at half of the fitted maximal effect
Procedure, shortened: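 CellTiter-Fluor readout, 30 min at 37 °C/5% CO2, following 23.5 h incubation of GH3.TRE-Luc cells with test compound and 1 nM T3 (final).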

[10] = qHTS assay to identify small molecule antagonists of the thyroid receptor (TR) signaling pathway (AID 743065); details: GH3.TRE-Luc, T3-stimulated luciferase inhibition, 23.5 h; series mostly up to 70.3 µM; further: nearly all actives have a fitted effect of over 55% in size; further: potency means the concentration at half of the fitted maximal effect
Procedure, shortened: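 GH3.TRE-Luc rat pituitary cells (two TREs driving luciferase) were dosed with compound, then stimulated with 1 nM T3 (final) for 23.5 h at 37 C. ONE-Glo luminescence was the read-out, with CellTiter-Fluor fluorescence as the cytotoxicity counter-screen.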

[11] = system: thyroid hormone receptor (rat, GH3 cells); assay: qHTS assay to identify small molecule agonists of the thyroid receptor (TR) signaling pathway (AID 743066; calls by dose curve; further: potency means the concentration at half of the fitted maximal effect); details: GH3.TRE-Luc cells, TR agonist luciferase, 24 h; series mostly up to 83.9 µM
[12] = target: Estrogen receptor (Homo sapiens) (UniProt P03372); assay: qHTS assay to identify small molecule antagonists of the estrogen receptor alpha (ER-alpha) signaling pathway (AID 743069; active means well fitted curve in the direction sought with a large enough effect in the signal ratio in the repeat runs, not every such curve was filed as active; the % refers to the signal ratio); details: HEK293 ER-alpha-UAS-bla, beta-lactamase ratio, antagonist mode; series mostly up to 69.4 µM
Procedure, shortened: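 In this cell-based reporter format, GripTite HEK293 cells harbouring ER-alpha-UAS-bla were grown overnight with 2% charcoal-stripped FBS, dosed with DMSO-dissolved compounds, then challenged with 17beta-estradiol. After 18 hr at 37C, beta-lactamase activity was detected by FRET fluorescence.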

[13] = qHTS assay to identify small molecule antagonists of the estrogen receptor alpha (ER-alpha) signaling pathway - cell viability counter screen (AID 743074; calls by dose curve; further: nearly all actives have a fitted effect of over 45% in size; further: potency means the concentration at half of the fitted maximal effect); details: ERalpha-bla HEK293 viability, CellTiter-Glo luminescence, 18 h; series mostly up to 69.4 µM
[14] = target: Estrogen receptor (Homo sapiens) (UniProt P03372); assay: qHTS assay to identify small molecule agonists of the estrogen receptor alpha (ER-alpha) signaling pathway (AID 743075; calls by dose curve); details: HEK293 ER-alpha-UAS-bla, beta-lactamase FRET ratio, 18 h; series mostly up to 70.1 µM
[15] = target: Estrogen receptor (Homo sapiens) (UniProt P03372); assay: qHTS assay to identify small molecule agonists of the estrogen receptor alpha (ER-alpha) signaling pathway using the BG1 cell line (AID 743079); details: BG1Luc4E2 cells, ERE-luciferase agonist, 22 h; series mostly up to 70.3 µM; further: nearly all actives have a fitted effect of over 20% in size
[16] = qHTS assay to identify small molecule antagonists of the estrogen receptor alpha (ER-alpha) signaling pathway using the BG1 cell line (AID 743080; calls by dose curve;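 further: BG1 cells stimulated with 17beta-estradiol alongside compound; nearly all actives have a fitted effect of over 25% in size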); details: BG1Luc4E2 ERE-luciferase antagonist mode, luminescence; activity change, negative = inhibition: at 70.3 µM (top of the series)
Procedure, shortened: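 Quantitative HTS on the Tox21 10K library: BG1 cells with endogenous ER-alpha and ERE-luciferase reporter, 17beta-estradiol stimulation, 21.5 h compound exposure, luminescence endpoint with parallel fluorescence cytotoxicity counter-read.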

[17] = qHTS assay to identify small molecule antagonists of the estrogen receptor alpha (ER-alpha) signaling pathway using the BG1 cell line - cell viability counter screen (AID 743081); details: BG1Luc4E2 viability, CellTiter-Fluor, 22 h; series mostly up to 70.3 µM;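 further: compound given together with 17beta-estradiol as the ER stimulus; nearly all actives have a fitted effect of over 45% in size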; further: potency means the concentration at half of the fitted maximal effect
[18] = target: Aromatase (Homo sapiens) (UniProt P11511); assay: qHTS assay to identify aromatase inhibitors (AID 743083); details: MCF-7 aro ERE, testosterone-driven ERE luciferase, 24 h; series mostly up to 70.3 µM; further: nearly all actives have a fitted effect of over 55% in size; further: potency means the concentration at half of the fitted maximal effect
[19] = target: Androgen receptor (Homo sapiens) (UniProt P10275); assay: qHTS assay to identify small molecule antagonists of the androgen receptor (AR) signaling pathway (AID 743035; active means well fitted inhibition curve with a large enough effect in the signal ratio in the repeat runs, not every such curve was filed as active; the % refers to the signal ratio); details: HEK293 AR-UAS-bla, R1881-stimulated, beta-lactamase FRET, 16 h; series mostly up to 58.5 µM
Procedure, shortened: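 Reporter HEK293 cells were exposed to compounds and R1881 overnight (16 h, 37C); beta-lactamase activity was then quantified by FRET fluorescence.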

[20] = target: Androgen receptor (Homo sapiens) (UniProt P10275); assay: qHTS assay to identify small molecule agonists of the androgen receptor (AR) signaling pathway (AID 743036; active means well fitted activation curve with a large enough effect in the signal ratio in the repeat runs, with a control signal flat, not every such curve was filed as active; the % refers to the signal ratio); details: HEK293 AR-UAS-bla GripTite, beta-lactamase FRET ratio, 16 h; series mostly up to 62.4 µM
Procedure, shortened: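 Following a 4 h settling period, AR-UAS-bla HEK293 cells were dosed with compounds for 16 h at 37C. A 2 h room-temperature incubation with LiveBLAzer B/G FRET substrate preceded the fluorescence measurement.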

Measured: Potency

Androgen receptor (Homo sapiens), sequence (P10275 whole entry, looked up): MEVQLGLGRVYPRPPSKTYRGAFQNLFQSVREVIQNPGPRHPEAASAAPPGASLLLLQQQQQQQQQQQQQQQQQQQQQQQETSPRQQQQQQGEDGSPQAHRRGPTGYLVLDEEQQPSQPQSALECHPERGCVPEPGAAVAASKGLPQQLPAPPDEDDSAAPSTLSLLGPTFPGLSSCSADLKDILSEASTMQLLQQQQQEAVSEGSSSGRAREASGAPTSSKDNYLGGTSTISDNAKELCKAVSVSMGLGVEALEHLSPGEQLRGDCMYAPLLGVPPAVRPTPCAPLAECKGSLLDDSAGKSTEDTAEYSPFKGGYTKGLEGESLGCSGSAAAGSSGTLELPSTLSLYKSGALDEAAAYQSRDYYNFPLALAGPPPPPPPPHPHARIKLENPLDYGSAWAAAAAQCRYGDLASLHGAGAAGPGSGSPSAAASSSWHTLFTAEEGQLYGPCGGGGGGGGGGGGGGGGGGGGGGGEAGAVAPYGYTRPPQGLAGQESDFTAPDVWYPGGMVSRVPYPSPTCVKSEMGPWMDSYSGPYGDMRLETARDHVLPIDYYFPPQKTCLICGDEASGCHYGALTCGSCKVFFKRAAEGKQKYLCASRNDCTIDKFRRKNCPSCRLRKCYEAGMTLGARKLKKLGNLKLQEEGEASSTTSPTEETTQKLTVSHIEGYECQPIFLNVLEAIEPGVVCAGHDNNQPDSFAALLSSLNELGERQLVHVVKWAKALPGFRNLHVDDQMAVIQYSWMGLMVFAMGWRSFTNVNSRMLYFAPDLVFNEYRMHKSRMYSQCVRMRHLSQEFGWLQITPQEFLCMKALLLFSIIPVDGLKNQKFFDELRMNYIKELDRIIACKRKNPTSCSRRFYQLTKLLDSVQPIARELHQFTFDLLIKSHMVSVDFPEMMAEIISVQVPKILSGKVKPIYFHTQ
Estrogen receptor (Homo sapiens), sequence (P03372 whole entry, looked up): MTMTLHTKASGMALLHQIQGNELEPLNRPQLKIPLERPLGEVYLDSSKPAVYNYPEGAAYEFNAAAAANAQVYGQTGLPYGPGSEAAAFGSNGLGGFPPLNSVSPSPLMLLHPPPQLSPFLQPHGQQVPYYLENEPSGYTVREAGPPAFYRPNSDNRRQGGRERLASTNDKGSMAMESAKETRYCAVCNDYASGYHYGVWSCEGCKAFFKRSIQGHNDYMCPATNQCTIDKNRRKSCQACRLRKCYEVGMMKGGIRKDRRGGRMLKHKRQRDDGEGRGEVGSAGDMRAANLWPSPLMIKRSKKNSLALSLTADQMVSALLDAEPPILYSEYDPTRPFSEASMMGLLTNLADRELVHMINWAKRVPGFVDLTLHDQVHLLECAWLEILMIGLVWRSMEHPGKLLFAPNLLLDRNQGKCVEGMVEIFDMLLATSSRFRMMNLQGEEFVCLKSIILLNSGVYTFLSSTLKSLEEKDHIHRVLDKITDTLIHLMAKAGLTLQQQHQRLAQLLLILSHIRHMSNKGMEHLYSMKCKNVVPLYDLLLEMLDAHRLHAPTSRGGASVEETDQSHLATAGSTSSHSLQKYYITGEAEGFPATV
Aromatase (Homo sapiens), sequence (P11511 whole entry, looked up): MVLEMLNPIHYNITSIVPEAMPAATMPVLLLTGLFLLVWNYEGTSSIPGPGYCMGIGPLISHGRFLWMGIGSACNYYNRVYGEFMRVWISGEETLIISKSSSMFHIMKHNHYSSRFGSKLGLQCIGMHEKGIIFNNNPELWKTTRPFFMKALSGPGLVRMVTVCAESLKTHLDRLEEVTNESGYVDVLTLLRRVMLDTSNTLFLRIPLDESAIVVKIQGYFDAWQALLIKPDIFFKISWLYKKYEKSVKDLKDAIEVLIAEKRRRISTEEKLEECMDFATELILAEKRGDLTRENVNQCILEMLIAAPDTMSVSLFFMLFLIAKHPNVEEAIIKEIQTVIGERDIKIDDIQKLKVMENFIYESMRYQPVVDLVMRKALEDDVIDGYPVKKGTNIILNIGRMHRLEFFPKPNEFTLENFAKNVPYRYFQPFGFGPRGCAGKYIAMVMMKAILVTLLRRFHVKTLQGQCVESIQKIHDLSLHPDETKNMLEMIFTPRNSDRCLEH

COc1ccc2c(c1)c(CC(=O)O)c(C)n2C(=O)c1ccc(Cl)cc1
not listed: [19] | [20]
inactive: all other assays above

Cc1cn([C@H]2C=C[C@@H](CO)O2)c(=O)[nH]c1=O
inactive: [1] | [2] | [3] | [4] | [5] | [9] | [10] | [11] | [13] | [17] | [18]

CN1CCc2cccc3c2[C@H]1Cc1ccc(O)c(O)c1-3
active: [2] 9.44 µM and 15.5 µM and 12.8 µM | [3] 11.9 µM and 6.93 µM and 9.09 µM | [4] 16.8 µM and 12.3 µM and 8.1 µM | [5] 55.5 µM | [9] 29.8 µM and 49.1 µM and 22.8 µM | [17] 69.3 µM | [18] 21.9 µM and 11.4 µM
inactive: [1] | [12] | [13] | [14]

CN(C)CCOC(c1ccccc1)c1ccccc1
inactive and 9.52 µM (active): [13]
active: [9] 26.6 µM and 19.4 µM | [10] 26.6 µM and 48.6 µM
not listed: [2] | [3] | [4] | [8] | [18]
inactive: all other assays above

COc1ccc(CN(CCN(C)C)c2ccccn2)cc1
inactive: [1] | [2] | [3] | [4] | [5] | [11] | [13] | [17]

CC1(C)O[C@@H]2C[C@H]3[C@@H]4CCC5=CC(=O)C=C[C@]5(C)[C@@]4(F)[C@@H](O)C[C@]3(C)[C@]2(C(=O)CO)O1
inactive: [2] | [3] | [4] | [5] | [7] | [9] | [10] | [11] | [13] | [17] | [18]

C1CCC(C(CC2CCCCN2)C2CCCCC2)CC1 (stereo not given)
active: [2] 2.66 µM | [3] 4.73 µM | [4] 5.96 µM | [5] 23.9 µM | [7] 18.8 µM | [8] 13.3 µM | [9] 4.73 µM | [10] 5.96 µM | [13] 21.3 µM
inactive: [6]

O=C1O[C@H]([C@@H](O)CO)C(O)=C1O
inactive: [1] | [5] | [9] | [13] | [17] | [18]
inactive and 54.5 µM (active): [2]
inactive and 21.7 µM (active): [3]
inactive and 48.6 µM (active): [4]
inactive and 34.3 µM (active): [11]

O=CC(=O)c1ccccc1
not listed: [3] | [6] | [7] | [8] | [10] | [11] | [19] | [20]
inactive: all other assays above

O=C1NS(=O)(=O)c2ccccc21
inactive: [1] | [2] | [3] | [4] | [5] | [9] | [13] | [17] | [18]

O=C1NC(=O)C(c2ccccc2)(c2ccccc2)N1
inactive: [2] | [3] | [4] | [5] | [7] | [9] | [10] | [11] | [13] | [17] | [18]

CCOc1ccc(NC(C)=O)cc1
not listed: [1]
inactive: all other assays above

O=c1[nH]cnc2c1ncn2[C@H]1CC[C@@H](CO)O1
inactive and 61.1 µM (active): [4]
inactive and 1.31 µM (active): [11]
not listed: [3] | [6] | [8] | [19] | [20]
inactive: all other assays above

Reference: PubChem BioAssay (Tox21)
